# Measured values published in PubChem BioAssay AID485346 (Sanford-Burnham Center for Chemical Genomics, 2010).
# The campaign covered roughly 330,000 compounds. About 10,000 (3%) were called active. The sample holds actives, similar compounds and a random draw of the others, so the mix is not that of the screen.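 The calls were made as follows: active = inhibition of at least 50% at 8 µM in the primary screen; inactive = the rest.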
# Molecular target: Protein Mdm4 (Homo sapiens) + E3 ubiquitin-protein ligase Mdm2 (Homo sapiens) (UniProt O15151+Q00987)
# Sequence (O15151 whole entry, looked up): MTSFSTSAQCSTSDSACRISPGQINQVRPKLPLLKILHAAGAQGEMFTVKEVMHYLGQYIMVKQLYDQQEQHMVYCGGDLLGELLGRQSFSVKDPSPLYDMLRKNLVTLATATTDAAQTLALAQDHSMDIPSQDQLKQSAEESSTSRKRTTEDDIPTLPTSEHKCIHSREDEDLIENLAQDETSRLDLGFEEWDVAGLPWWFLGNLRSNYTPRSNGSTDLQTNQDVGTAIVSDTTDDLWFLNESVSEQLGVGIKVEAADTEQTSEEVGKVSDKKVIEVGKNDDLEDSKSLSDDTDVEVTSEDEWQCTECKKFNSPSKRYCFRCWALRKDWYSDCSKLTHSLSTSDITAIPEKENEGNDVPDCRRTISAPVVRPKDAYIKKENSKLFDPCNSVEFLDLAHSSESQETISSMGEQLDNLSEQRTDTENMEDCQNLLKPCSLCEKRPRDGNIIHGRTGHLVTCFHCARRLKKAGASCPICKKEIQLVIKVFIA
# Sequence (Q00987 whole entry, looked up): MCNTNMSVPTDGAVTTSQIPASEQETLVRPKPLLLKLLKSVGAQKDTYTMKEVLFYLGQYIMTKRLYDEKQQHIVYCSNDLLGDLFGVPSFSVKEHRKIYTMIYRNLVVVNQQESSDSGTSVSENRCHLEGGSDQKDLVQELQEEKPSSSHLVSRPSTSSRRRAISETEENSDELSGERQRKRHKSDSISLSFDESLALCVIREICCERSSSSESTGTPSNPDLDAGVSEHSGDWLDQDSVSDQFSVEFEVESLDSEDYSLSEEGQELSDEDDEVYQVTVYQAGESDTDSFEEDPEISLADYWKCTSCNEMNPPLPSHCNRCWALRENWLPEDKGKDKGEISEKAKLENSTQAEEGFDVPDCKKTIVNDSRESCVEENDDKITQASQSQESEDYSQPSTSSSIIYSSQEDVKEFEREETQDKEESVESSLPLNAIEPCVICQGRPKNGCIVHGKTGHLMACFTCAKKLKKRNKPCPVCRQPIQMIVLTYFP
# Assay: disruptors of Mdm2/MdmX RING complex – cell-based, luminescence, split luciferase, SaOS-2, uHTS, primary screen (AID 485346)
# Settings: SaOS-2 split-luciferase Mdm2/MdmX complementation, at 8 µM, stronger effect = higher value
row,SMILES,inhibition
1,Cc1csc(=O)n1CCC(=O)OCC(=O)NNC(=O)c1ccc(Br)cc1,8.79% (inactive)
2,COc1ccc(CCN(C)C(=O)C23CC4CC(CC(Cl)(C4)C2)C3)cc1OC,27.9% (inactive)
3,CC1C(=O)NC(=O)C1c1ccccc1 (stereo not given),10.9% (inactive)
4,COc1ccc(-c2sc3ccc(OC)cc3c2C#Cc2ccccn2)cc1,40.5% (inactive)
5,O=C(CN1C(=O)CSC1=O)N1CCCC(Nc2ccc(F)cc2)C1 (stereo not given),5.11% (inactive)
6,COc1c(N2CCN(C(=S)Nc3ccccc3F)C(C)C2)c(F)cc2c(=O)c(C(=O)O)cn(C3CC3)c12 (stereo not given),-14.1% (inactive)
7,Cc1cc(Nc2cc(N3CCN(C)CC3)nc(Sc3ccc(NC(=O)C4CC4)cc3)n2)n[nH]1,88.2% (active)
8,Cc1cc(=O)oc2cc(OCCC[n+]3ccccc3)ccc12,-31% (inactive)
9,O=C(NC(=S)Nc1ccc(Cl)cc1Cl)C1CC1,-39.2% (inactive)
10,COc1ccc(-c2cc(C(F)(F)F)nc(S(C)(=O)=O)n2)cc1OC,94.6% (active)
11,CCOc1ccc2c(=O)c(-c3ccc4c(c3)OCCCO4)c(C)oc2c1,19.6% (inactive)
12,CC[C@]1(O)CC2CN(CCc3c([nH]c4ccccc34)[C@@](C(=O)OC)(c3cc4c(cc3OC)N(C=O)[C@H]3[C@@](O)(C(=O)OC)[C@H](OC(C)=O)[C@]5(CC)C=CCN6CC[C@]43[C@@H]65)C2)C1 (stereo not given in full),67.5% (active)
13,CCC(C)Sc1nc2c(c(=O)[nH]c(=O)n2C)n1CC(O)COc1cccc2ccccc12 (stereo not given),16.9% (inactive)
14,CCN(CCCNC(=O)c1ccc2c(c1)NC(=O)CN2C)c1cccc(C)c1,82.6% (active)
15,COCCCNC(=S)NCCNc1nc2cc(C)c(C)cc2cc1C#N,-28.9% (inactive)
16,CC(C)c1nccn1S(=O)(=O)c1cc([N+](=O)[O-])ccc1Cl,25.4% (inactive)
17,CC(=O)c1ccc(S(=O)(=O)N2CCN(C(=O)/C=C/c3ccc4ccccc4n3)CC2)cc1,79.9% (active)
18,CCN(CC)S(=O)(=O)c1cc(C(=O)Nc2cc(S(=O)(=O)N3CCOCC3)ccc2N2CCCC2)ccc1F,26.3% (inactive)
19,CC1=CC(C)(C)Nc2ccc(OC(=O)C(Cc3ccccc3)N3C(=O)C4CCCCC4C3=O)cc21 (stereo not given),42.7% (inactive)
20,Cc1cc(C)c(NC(=O)C[N+](C)(C)CC(O)COc2cccc3ccccc23)c(C)c1 (stereo not given),12.6% (inactive)
21,C=CCNC(=S)NNc1ncnc2sc3c(c12)CC(C)(C)OC3,10.5% (inactive)
22,CNC[C@H](CC1CCCCC1)NC[C@H](NCCC1CCCC1)[C@H](C)O,99.7% (active)

row,SMILES,inhibition
1,Cc1ccc(Nc2nc(N)nc(CSc3nnc(C)s3)n2)cc1,-6.62% (inactive)
2,N#C/C(=C\c1ccccc1)c1n[nH]c(Cn2cncn2)n1,-1.38% (inactive)
3,Cc1noc(C)c1S(=O)(=O)N(C)C[C@H]1Oc2c(NC(=O)Nc3ccc4c(c3)OCO4)cccc2C(=O)N([C@H](C)CO)C[C@@H]1C,23.1% (inactive)
4,CCOc1cc(NC(=O)c2ccco2)c(OCC)cc1NC(=O)COc1ccccc1,55.2% (active)
5,CCN(CC)CCC(c1ccc2c(c1)OCO2)c1c(OC)cc(OC)c2c(-c3ccccc3)cc(=O)oc12 (stereo not given),76.1% (active)
6,CC(C)(C)C(=O)NC1CC2CCCC(C1)N2C(=O)Nc1ccccc1F (stereo not given),-1.01% (inactive)
7,Cc1cc(C)c2nc(-c3cccnc3)cc(C(=O)Nc3ccc(S(=O)(=O)Nc4onc(C)c4C)cc3)c2c1,-28.5% (inactive)
8,CC1=NN(c2cccc(Cl)c2)C(=O)C12CC(C)=C(C)CS2 (stereo not given),6.51% (inactive)
9,COc1cc(NC(=O)c2[nH]cnc2C(N)=O)cc(C(=O)Nc2cccc(C(F)(F)F)c2)c1,97.2% (active)
10,CCOC(=O)c1ccc2c(c1)nc(C)n2CC,-24.3% (inactive)
11,Cc1cc(CNCc2c(C(=O)N(C)Cc3ccccc3)nc3ccccn23)nn1C,35.1% (inactive)
12,CCC(C)Cn1c(O)cc2nn(-c3nc4ccccc4s3)c(=O)c-2c1C (stereo not given),39.4% (inactive)
13,Cc1ccc(C)c(NC(=O)CN(C)C(=O)c2ccc3ncsc3c2)c1,10.9% (inactive)
14,S=c1[nH]nc(-c2ccc(Cl)cc2)n1CC1CCCO1 (stereo not given),-1.54% (inactive)
15,CCSc1nnc(NC(=O)c2ccc(C)cc2)s1,-64.2% (inactive)
16,O=C(CCCN1C(=O)/C(=C\c2ccccc2)SC1=S)Nc1ccccc1O,79.6% (active)
17,CCOc1ccc(N/C=C/C(=O)c2cc(OC)c(OC)c(OC)c2)cc1,28.5% (inactive)
18,O=C(COC(=O)CNC(=O)C1CCCCC1)NCc1ccccc1,17.1% (inactive)
19,O=C(Nc1ccc(OC(F)(F)F)cc1)c1ccc2c(c1)no[n+]2[O-],19% (inactive)
20,CC(C)CCN1CCC(C)(NC(=O)c2ccccc2)C1=O (stereo not given),-21.2% (inactive)
21,CCOC(=O)c1ccc(NC(=O)c2cccnc2)cc1,-5.28% (inactive)
22,CCN1C(=O)N[C@@H](CCc2ccccc2)C(C(=O)OC)=C1C,10.9% (inactive)

row,SMILES,inhibition
1,O=C(O)CC12CC3CC(C1)CC(n1ncc(NCc4ccc(F)cc4)c(Cl)c1=O)(C3)C2,-8.77% (inactive)
2,O=C(Nc1cccc2cccnc12)c1cccc(Cl)c1,-3.29% (inactive)
3,Cc1ccc(S(=O)(=O)N(C)c2ccc(OCC(=O)OCc3ccc(C#N)cc3)cc2)cc1,1.14% (inactive)
4,CCC(=O)c1ccc(OCC(O)Cn2nc(C)c(C(C)=O)c2C)cc1 (stereo not given),4.82% (inactive)
5,COc1ccc2sc(-c3ccccc3OC)c(-c3ccc(OCCN4CCCC4)cc3)c2c1,73.2% (active)
6,COc1cc(OC)cc(-c2sc3ccc(OC)cc3c2-c2ccc3cc[nH]c3c2)c1,13.6% (inactive)
7,COc1ccc(N2CCN(C(CNS(=O)(=O)c3ccc(C)cc3)c3ccccc3)CC2)cc1 (stereo not given),10.9% (inactive)
8,Cc1cc(C)n(-c2ccc(NC(=O)C3CCCCN3C(=O)c3cccs3)cc2)n1 (stereo not given),12% (inactive)
9,CC(=O)Oc1ccc(-c2nc3c(C)cccc3c(=O)o2)cc1,15.5% (inactive)
10,Cc1ccc(NC(=O)c2ccc(CSc3ncnc4nc[nH]c34)cc2)c(C)c1,-2.54% (inactive)
11,FC(F)(F)c1nnc2ccc(N3CCN(c4ccccc4)CC3)nn12,26.8% (inactive)
12,COc1cc(NS(=O)(=O)c2ccc(NC(=S)NC(=O)c3ccccc3)cc2)nc(OC)n1,13.4% (inactive)
13,CN1CCN(CC#CCC2(O)c3ccccc3-c3ccccc32)CC1,16.2% (inactive)
14,CC1(C)Cc2nc3sc4c(SCC(=O)NC(c5ccccc5)c5ccccc5)ncnc4c3cc2CO1,71.8% (active)
15,CC(C(=O)Nc1ccc(O)c(C(=O)O)c1)N1C(=O)/C(=C/c2cccs2)SC1=S (stereo not given),7.51% (inactive)
16,CCOC(=O)/C(=N\Nc1ccccc1[N+](=O)[O-])c1csc(Nc2ccccc2)n1,23.4% (inactive)
17,C=CC1=C(C(=O)O)N2C(=O)[C@@H](NC(=O)/C(=N\OCC(=O)O)c3csc(N)n3)[C@H]2SC1,16% (inactive)
18,O=C(CSc1ccccc1)Nc1nnc(/C=C/c2ccccc2)s1,-2.82% (inactive)
19,CC(C(=O)NC1CCCC1)N1CCN(S(=O)(=O)c2ccccc2Cl)CC1 (stereo not given),-17.2% (inactive)
20,Cc1cc(=O)oc2cc(OCC3CC(c4ccccc4Cl)=NO3)ccc12 (stereo not given),63.9% (active)
21,O=[N+]([O-])c1cccc2ncccc12,10.6% (inactive)
22,Cc1cc(C)nc(N/N=C/c2c(CO)cnc(C)c2O)n1,27.1% (inactive)

row,SMILES,inhibition
1,COc1ccccc1-n1nnnc1SCC(=O)NC(=O)Cc1ccccc1,-11.3% (inactive)
2,COc1ccc(CN2CCN(C(=O)CCC(=O)Nc3nnc(C(C)C)s3)CC2)cc1F,16.8% (inactive)
3,Cc1noc(NS(=O)(=O)c2ccc(NC(=O)c3oc4ccc(F)cc4c3C)cc2)c1C,-34% (inactive)
4,Cc1c(NC(=O)CSc2cccc3cccnc23)c(=O)n(-c2ccccc2)n1C,65.2% (active)
5,COc1ccc(Nc2ccc([N+](=O)[O-])cn2)cn1,8.39% (inactive)
6,NC(=O)COc1ccccc1C(=O)NC12CC3CC(CC(C3)C1)C2,3.86% (inactive)
7,NS(=O)(=O)c1ccc(CCNC(=O)CN2C(=O)c3ccccc3S2(=O)=O)cc1,27.9% (inactive)
8,COc1ccccc1CN(C)C(=O)C1(c2ccc(Cl)cc2)CC1,14.8% (inactive)
9,Cc1ccc(C)c(NS(=O)(=O)c2c(C)[nH]c(C)c2C(=O)N2CCCCC2)c1,-0.656% (inactive)
10,CCn1cc(CN2CCC(C(=O)Nc3cccc(-c4cccc(Cl)c4)c3)CC2)c(C)n1,86.6% (active)
11,CC(=O)NCc1ccc(-c2csc(NC(=O)CCCc3nc4ccccc4c(=O)[nH]3)n2)cc1,6.81% (inactive)
12,CN(CCC#N)c1ncnc2scc(-c3ccccc3)c12,21.2% (inactive)
13,CCCCCCCCCCOC(=O)Cn1c(COc2ccc(C)cc2)[n+](C)c2ccccc21,91.9% (active)
14,Cc1cc(C)cc(NC(=S)NCc2ccc(F)cc2)c1,-4.57% (inactive)
15,CN(c1ccccc1)S(=O)(=O)c1ccc(C(=O)N2CCN(c3ccccc3Cl)CC2)cc1,28.8% (inactive)
16,O=C1/C(=C\Nc2ccccc2)CCN1c1ncccn1,-11.4% (inactive)
17,CNC(=O)c1ccsc1NC(=O)c1ccc(S(=O)(=O)N2CCc3ccccc32)cc1,38% (inactive)
18,O=C(Cc1csc(Nc2nc(=S)[nH]c3ccccc23)n1)NCCCN1CCN(c2cccc(Cl)c2)CC1,77.1% (active)
19,CCC(C)NC(=O)c1nn(C)c(=O)c2ccccc12 (stereo not given),0.304% (inactive)
